# Reference: PubChem BioAssay (Tox21)
# Active and inactive are the calls of the source. A call without a number means that no potency is given here. Calls come from the whole dose curve; as a rule, active = well fitted curve in the direction sought with a large enough effect in the repeat runs; inconclusive = weak or mixed curves; inactive = flat fitted curve, though single readings scatter.
# Assay: qHTS assay to test for compound auto fluorescence at 590 nm (red) in HepG2 cell free culture (AID 720684)
# Settings: cell-free medium autofluorescence, red 540/590 nm; series mostly up to 91.3 µM
# Source text: U.S. Tox21 Program National Center for Advancing Translational Sciences [NCATS] NIH Chemical Genomics Center [NCGC] U.S. Environmental Protection Agency [EPA] National Institutes of Environmental Health Sciences [NIEHS] National Toxicology Program [NTP] U.S. Food and Drug Administration [FDA] Tox21 Assay Overview: Compound auto fluorescence often interferes with screening of the compound library against various biological targets and signaling pathways. Some of these compounds may have fluorophoric properties. Such properties may interfere with the assay outputs resulting in false positives and/or negatives. To decrease such complications and ensure the compound activities are relevant in terms of biological response, the Tox21 10K compound library was screened for auto fluorescence. From the fluorophores used as reporter signals in our screening assays, the auto fluorescence equivalencies of compounds against three fluorophores have been evaluated: Triamterene, Fluorescein and Rose Bengal sodium for blue, green and red fluorescence, respectively. The fluorescence intensities were measured using Excitation/Emission wavelengths at 405/460nm, 485/535nm and 540/590nm for blue, green and red labels, respectively. This assay includes the red fluorescence data.
# Tox21 Assay Protocol Summary: 5 uL of culture medium (MEM containing 10% FBS) per well was dispensed into black wall/clear bottom 1536-well plates using a Multidrop Combi Dispenser (ThermoFisher Scientific, Waltham, MA). After 23 nL compound or DMSO vehicle was transferred into assay plate by a pintool work station (Kalypsys, San Diego, CA), fluorescence intensities in the assay plates were measured by an Envision (PerkinElmer, Shelton, CT) plate reader using three labels for measuring blue, green and red fluorescence at […] 460, 535 and 590nm respectively.
row,Compound,Potency
1,O=C(/C=C/c1ccccc1)OCc1ccccc1,inactive
2,CCC(C)OC(=O)c1ccc(O)cc1 (stereo not given),inactive
3,COC(=O)C1=C(C)NC(C)=C(C(=O)OCCN(C)Cc2ccccc2)C1c1cccc([N+](=O)[O-])c1 (stereo not given),inactive
4,O=C(Nc1ccc([N+](=O)[O-])cc1Cl)c1cc(Cl)ccc1O,inactive
5,Nc1ncnc2nc[nH]c12,inactive
6,O=C(c1ccc(OCCN2CCCCC2)cc1)c1c(-c2ccc(O)cc2)sc2cc(O)ccc12,inactive
7,COc1ccc(OC)c(C(O)CNC(=O)CN)c1 (stereo not given),inactive
8,Cc1[nH]c(=O)c(C#N)cc1-c1ccncc1,inactive
9,Cc1c(C(N)=O)cc([N+](=O)[O-])cc1[N+](=O)[O-],inactive
10,CC(C)=CCCC(C)CCO (stereo not given),inactive
11,Oc1ccc(O)cc1,inactive
12,OC[C@H]1O[C@@H]2O[C@H]3[C@H](O)[C@@H](O)[C@@H](O[C@H]4[C@H](O)[C@@H](O)[C@@H](O[C@H]5[C@H](O)[C@@H](O)[C@@H](O[C@H]6[C@H](O)[C@@H](O)[C@@H](O[C@H]7[C@H](O)[C@@H](O)[C@@H](O[C@H]8[C@H](O)[C@@H](O)[C@@H](O[C@H]1[C@H](O)[C@H]2O)O[C@@H]8CO)O[C@@H]7CO)O[C@@H]6CO)O[C@@H]5CO)O[C@@H]4CO)O[C@@H]3CO,inactive
13,Clc1nc(Cl)c(Cl)c(Cl)c1Cl,inactive
14,CCCCCCCCCC(=O)OC,inactive
15,C=C(C)C(=O)OCCOC(=O)C(=C)C,inactive
16,CC(C)OC=O,inactive
17,NC=O,inactive
18,CCCCc1oc2ccccc2c1C(=O)c1cc(I)c(OCCN(CC)CC)c(I)c1,inactive
19,CCCCC(CC)COCC1CO1 (stereo not given),inactive
20,O=C1c2cccc(O)c2C(=O)c2c(O)cccc21,inactive

row,Compound,Potency
1,COc1cc([C@@H]2c3cc4c(cc3[C@H](O)[C@H]3COC(=O)[C@H]23)OCO4)cc(OC)c1OC,inactive
2,O=C(OCc1ccccc1)c1ccccc1O,inactive
3,COc1cccc2c1C(=O)c1c(O)c3c(c(O)c1C2=O)C[C@@](O)(C(=O)CO)C[C@@H]3O[C@H]1C[C@H](N)[C@H](O)[C@H](C)O1,inactive
4,Nc1ccccc1N,inactive
5,C=C(C)C1CC=C(C)CC1 (stereo not given),inactive
6,CCC(C)(O)CCCC(C)C (stereo not given),inactive
7,O=P(O)(O)O,inactive
8,c1ccc2c(c1)Oc1ccccc1S2,inactive
9,CN(C)CCN(Cc1cccs1)c1ccccn1,inactive
10,c1ccc(Nc2ccccc2)cc1,inactive
11,Cc1ncc[nH]1,inactive
12,C/C=C/C(=O)O,inactive
13,O=C(Nc1ccc(Cl)cc1)Nc1ccc(Cl)c(Cl)c1,inactive
14,CC(C)(C)NC(=O)[C@H]1CC[C@H]2[C@@H]3CC[C@H]4NC(=O)C=C[C@]4(C)[C@H]3CC[C@]12C,inactive
15,CC(=O)c1ccccn1,inactive
16,CC(=O)Oc1ccccc1C(=O)Nc1ncc([N+](=O)[O-])s1,inactive
17,C[C@]12CC[C@H]3[C@@H](CCC4=CC(=O)CC[C@@]43C)[C@@H]1CC[C@@H]2C(=O)CO,inactive
18,CCOC(=O)C(C#N)=C(c1ccccc1)c1ccccc1,inactive
19,Cc1cccc(C(=O)O)c1,inactive
20,c1cc(N(CC2CO2)CC2CO2)ccc1OCC1CO1 (stereo not given),inactive
